This note sets out measurements from ChEMBL document CHEMBL3433997, “St. Jude Leishmania screening dataset” (2016).

A word on the inhibition: it is the drop in the measured response relative to a control, in per cent.

One assay has as its target Hexose transporter 1 (Plasmodium falciparum) (UniProt O97467). In words: ST_JUDE_LEISH: Cytotoxicity at 2uM final concentration against transgenic Leishmania Mexicana promastigotes LmPfHT that are glucose transport deficient and complemented with the Plasmodium falciparum hexose transporter. Activity is measured by DNA content using SYBR green in vitro. In kind it is functional.
As to `Cc1nnc2c(NC(=O)NC(C)C)cc3cc(-c4ccc(CN5CCCCC5)cc4)ccc3n12`, the inhibition was determined as 10.5%.
For the compound `O=C(Nc1cc(Cl)cc(Cl)c1)Nc1ccnc2ccccc12`, the inhibition came to 2.02%.
For the compound `CC1(C)NC(N)=NC(=N)N1OCCSc1ccccc1`, the inhibition was determined as 3.7%.
For `CC(C)c1ccc(Nc2nc(NCCc3c[nH]cn3)nc(NCc3ccccc3)n2)cc1`, the inhibition came out at 1.6%.
In the case of `S=C(NCCCCCN1CCC(c2c[nH]c3ccccc23)CC1)Nc1ccc(Cl)c(Cl)c1`, the inhibition was 1.44%.
The same measure, in the same setting: the value for `CNCCCNCc1ccc(-c2ccc(F)c(Cl)c2)o1` was 1.28%.
Consider `Cc1nc(NCCCn2ccnc2)cc(-c2cncc(-c3ccc(OC(F)(F)F)cc3)c2)n1`, for which the inhibition is 5.92%.
On to `O=C(/C=C/c1ccc(Cl)cc1)NCCCCCN1CCCN(C(=O)Nc2ccc(F)c(Cl)c2)CC1`, for which the inhibition was 3.92%.
Regarding `Cc1cc(N)c2cc(NC(=O)c3cccc(C(=O)Nc4ccc5nc(C)cc(N)c5c4)c3)ccc2n1`, the inhibition was determined as 2.01%.
On the same count and under the same terms, to `Cc1c(Cc2ccc(C(C)C)cc2)cnc2nc(N)nc(N)c12` belongs 0.5%; to `COc1ccc(CN2CCC(N3CCc4cc(NC(=O)c5cc(C)on5)ccc43)C2)cc1Cl` (stereo not given), -3.51%; to `Cc1nc(-c2cccc(Nc3nccc(NCC(O)c4ccc(C(F)(F)F)cc4)n3)c2)cs1` (stereo not given), 1.67%.
As for `CSc1ccc(NC(=O)Nc2cc(C)nc3ccccc23)cc1`, the inhibition amounted to 10.8%.
Regarding `N#Cc1cc([N+](=O)[O-])ccc1-n1nc(C(N)=O)n(Cc2cccc(F)c2)c1=S`, the inhibition was determined as 8.94%.
The same measure, in the same setting: to `CCN(CC)CCN(Cc1ccc(-c2ccc(C(F)(F)F)cc2)cc1)C(=O)Cn1c(SCc2ccc(F)c(F)c2F)nc(=O)c2c1CCC2` belongs 4.02%; to `O=C(Nc1ccccc1F)N(CCCn1ccnc1)Cc1csc(-c2ccc(CNCc3ccccc3)cc2)n1`, 0.06%; to `COc1ccccc1-c1ccc(C(=O)NCC2CCCN(Cc3cccc(C(F)(F)F)c3)C2)s1` (stereo not given), 8.99%.
Take `Cc1nc(C)c(-c2ccc(S(=O)(=O)c3ccc(Cl)cc3)cc2)c(O)c1Br`: the inhibition turned out to be 4.53%.
As to `NC(=O)c1ccc(-c2ccc3ccnc(N)c3c2)cc1`, the inhibition stood at 6.12%.
On to `CC[C@H]1CN(Cc2cccc(O)c2)CC[C@H]1CCCc1ccnc2ccc(O)cc12`, for which the inhibition is 4.23%.
Consider `O=S(=O)(c1cccc(Br)c1)N1CCCCC(c2ccc(C(F)(F)F)cc2)=N1`, for which the inhibition was determined as 3.68%.
`Cc1cc(OCc2ccccc2)c(OCc2ccccc2)cc1C(O)CN(C)Cc1ccccc1` (stereo not given): the inhibition was determined as 1.08%.
Regarding `CS(=O)(=O)Cc1ccc(Nc2nccc(-c3c(-c4cccc(NC(=O)C5CCCCC5)c4)nn4ncccc34)n2)cc1`, the inhibition worked out at 5.62%.
On to `CC(C)N1CCC(N(Cc2ccc(-c3ccc(C(F)(F)F)cc3)cc2)C(=O)Cn2c(CCc3cccc(F)c3F)cc(=O)c3cn(C)nc32)CC1`, for which the inhibition was found to be 8.4%.
On the same count and under the same terms, to `C/C(=C\C(=O)NC1CC1)c1ccccc1OCc1ccccc1` belongs -2.11%; to `COc1ccc2nccc([C@@H](O)CN3CCC(NC(=O)C(c4cc5ccccc5o4)N4CCN(c5ccccc5OC)CC4)CC3)c2c1` (stereo not given in full), 0.92%; to `O=C(CCOc1ccccc1)NCC1CCCO1` (stereo not given), -0.04%.
As to `O=S(=O)(NCCN1CCCC1)c1ccc(-c2cccc(CNC3Cc4ccccc4C3)c2)cc1F`, the inhibition stood at 2.53%.
On to `COc1ccc2nccc(NC(=O)C3(O)CCC(NCc4ccc5c(c4)NCCS5)CC3)c2n1` (stereo not given), for which the inhibition was 22.5%.
As for `Cc1cccc(C(=O)Nc2ccnc(N3CCC(N(C)Cc4cccc(C#N)c4)CC3)c2)c1`, the inhibition is 5.56%.
For the compound `CC[C@H]1CN2CCc3c([nH]c4ccccc34)[C@@H]2C[C@@H]1CC1c2cc(OC)c(OC)cc2CCN1C` (stereo not given in full), the inhibition stood at 10%.
Turning to `c1ccc(-c2cc(NCCCCNc3cc(-c4ccccc4)nc4ccccc34)c3ccccc3n2)cc1`, the inhibition stood at 7.17%.
Consider `O=C(Nc1cccc(-c2cc(-c3c(Cl)cccc3Cl)no2)c1)c1cncc(-c2cccs2)c1`, for which the inhibition amounted to 11.1%.
For `FC(F)(F)c1ccc2[nH]c(-c3ccc(-c4cccc(CNCCc5ccncc5)c4)s3)nc2c1`, the inhibition is 1.67%.
With `Cc1sc(N2CCN(C)CC2)nc1C(=O)Nc1ccc(F)cc1C(F)(F)F`, the inhibition amounted to 2.2%.
As for `COc1ccc(/C=C/C(=O)NCCCCCN2CCC(c3c[nH]c4ccccc34)CC2)cc1O`, the inhibition worked out at 9.97%.
Still for that read-out and setting: the value for `COCCNc1nc(N2CCC(CNC(=O)c3ccc(-c4ccc(C(=O)N(C)C)cc4C)cc3)CC2)nc2cc(OC)c(OC)cc12` was 1.09%; that for `COc1ccccc1N=C1SC(=Cc2cn(CC(=O)N3CCCc4ccccc43)c3ccccc23)C(=O)N1C1CCCCC1` was 0.47%; that for `Fc1ccc2[nH]c(-c3ccc(-c4ccc(CN5CCN(CCN6CCOCC6)CC5)cc4)s3)nc2c1` was 2.96%.
`O=C(NCCCCN1CCC(c2ccc3ccccc3c2)CC1)c1ccc(NC(=O)c2ccc(Cl)cc2)cc1`: the inhibition is 4.42%.

A further assay deals with Glucose transporter (Leishmania mexicana) (UniProt O61059). In words: ST_JUDE_LEISH: Cytotoxicity at 2uM final concentration against transgenic Leishmania Mexicana promastigotes LmGT2 that are glucose transport deficient and complemented with the L. Mexicana glucose transporter 2. Activity is measured by DNA content using SYBR green in vitro. In kind it is functional.
Take `Cc1nnc2c(NC(=O)NC(C)C)cc3cc(-c4ccc(CN5CCCCC5)cc4)ccc3n12`: the inhibition was found to be 11%.
On the same count and under the same terms, to `O=C(Nc1cc(Cl)cc(Cl)c1)Nc1ccnc2ccccc12` belongs -2.71%; to `CC1(C)NC(N)=NC(=N)N1OCCSc1ccccc1`, 3.37%.
With `CC(C)c1ccc(Nc2nc(NCCc3c[nH]cn3)nc(NCc3ccccc3)n2)cc1`, the inhibition amounted to 0.61%.
As for `S=C(NCCCCCN1CCC(c2c[nH]c3ccccc23)CC1)Nc1ccc(Cl)c(Cl)c1`, the inhibition stood at 2.15%.
For `CNCCCNCc1ccc(-c2ccc(F)c(Cl)c2)o1`, the inhibition was found to be 0.56%.
For the compound `Cc1nc(NCCCn2ccnc2)cc(-c2cncc(-c3ccc(OC(F)(F)F)cc3)c2)n1`, the inhibition was determined as 3.04%.
`O=C(/C=C/c1ccc(Cl)cc1)NCCCCCN1CCCN(C(=O)Nc2ccc(F)c(Cl)c2)CC1`: the inhibition was determined as 4.64%.
In the case of `Cc1cc(N)c2cc(NC(=O)c3cccc(C(=O)Nc4ccc5nc(C)cc(N)c5c4)c3)ccc2n1`, the inhibition was -2.06%.
Same read-out and setting: the value for `Cc1c(Cc2ccc(C(C)C)cc2)cnc2nc(N)nc(N)c12` was 1.42%; that for `COc1ccc(CN2CCC(N3CCc4cc(NC(=O)c5cc(C)on5)ccc43)C2)cc1Cl` (stereo not given) was 0.69%; that for `Cc1nc(-c2cccc(Nc3nccc(NCC(O)c4ccc(C(F)(F)F)cc4)n3)c2)cs1` (stereo not given) was -0.68%.
Still for that read-out and setting: to `CSc1ccc(NC(=O)Nc2cc(C)nc3ccccc23)cc1` belongs 10.3%; to `N#Cc1cc([N+](=O)[O-])ccc1-n1nc(C(N)=O)n(Cc2cccc(F)c2)c1=S`, 5.66%; to `CCN(CC)CCN(Cc1ccc(-c2ccc(C(F)(F)F)cc2)cc1)C(=O)Cn1c(SCc2ccc(F)c(F)c2F)nc(=O)c2c1CCC2`, 3.4%.
For the compound `O=C(Nc1ccccc1F)N(CCCn1ccnc1)Cc1csc(-c2ccc(CNCc3ccccc3)cc2)n1`, the inhibition turned out to be 3.14%.
The same measure, in the same setting: to `COc1ccccc1-c1ccc(C(=O)NCC2CCCN(Cc3cccc(C(F)(F)F)c3)C2)s1` (stereo not given) belongs 7.33%.
`Cc1nc(C)c(-c2ccc(S(=O)(=O)c3ccc(Cl)cc3)cc2)c(O)c1Br`: the inhibition came to 4.12%.
On the same count and under the same terms, the value for `NC(=O)c1ccc(-c2ccc3ccnc(N)c3c2)cc1` was 4.88%.
In the case of `CC[C@H]1CN(Cc2cccc(O)c2)CC[C@H]1CCCc1ccnc2ccc(O)cc12`, the inhibition amounted to 3.98%.
Consider `O=S(=O)(c1cccc(Br)c1)N1CCCCC(c2ccc(C(F)(F)F)cc2)=N1`, for which the inhibition was found to be 2.2%.
Still for that read-out and setting: to `Cc1cc(OCc2ccccc2)c(OCc2ccccc2)cc1C(O)CN(C)Cc1ccccc1` (stereo not given) belongs -0.1%; to `CS(=O)(=O)Cc1ccc(Nc2nccc(-c3c(-c4cccc(NC(=O)C5CCCCC5)c4)nn4ncccc34)n2)cc1`, 1.63%.
With `CC(C)N1CCC(N(Cc2ccc(-c3ccc(C(F)(F)F)cc3)cc2)C(=O)Cn2c(CCc3cccc(F)c3F)cc(=O)c3cn(C)nc32)CC1`, the inhibition came to 13%.
As for `C/C(=C\C(=O)NC1CC1)c1ccccc1OCc1ccccc1`, the inhibition worked out at 3.94%.
With `COc1ccc2nccc([C@@H](O)CN3CCC(NC(=O)C(c4cc5ccccc5o4)N4CCN(c5ccccc5OC)CC4)CC3)c2c1` (stereo not given in full), the inhibition was -0.23%.
The same measure, in the same setting: to `O=C(CCOc1ccccc1)NCC1CCCO1` (stereo not given) belongs 1.06%; to `O=S(=O)(NCCN1CCCC1)c1ccc(-c2cccc(CNC3Cc4ccccc4C3)c2)cc1F`, 3.93%; to `COc1ccc2nccc(NC(=O)C3(O)CCC(NCc4ccc5c(c4)NCCS5)CC3)c2n1` (stereo not given), 7.11%.
On the same count and under the same terms, the value for `Cc1cccc(C(=O)Nc2ccnc(N3CCC(N(C)Cc4cccc(C#N)c4)CC3)c2)c1` was 4.5%.
Still for that read-out and setting: the value for `CC[C@H]1CN2CCc3c([nH]c4ccccc34)[C@@H]2C[C@@H]1CC1c2cc(OC)c(OC)cc2CCN1C` (stereo not given in full) was 9.79%; that for `c1ccc(-c2cc(NCCCCNc3cc(-c4ccccc4)nc4ccccc34)c3ccccc3n2)cc1` was 6.81%; that for `O=C(Nc1cccc(-c2cc(-c3c(Cl)cccc3Cl)no2)c1)c1cncc(-c2cccs2)c1` was 10.8%.
In the case of `FC(F)(F)c1ccc2[nH]c(-c3ccc(-c4cccc(CNCCc5ccncc5)c4)s3)nc2c1`, the inhibition was 5.33%.
As to `Cc1sc(N2CCN(C)CC2)nc1C(=O)Nc1ccc(F)cc1C(F)(F)F`, the inhibition was 3.75%.
The same measure, in the same setting: the value for `COc1ccc(/C=C/C(=O)NCCCCCN2CCC(c3c[nH]c4ccccc34)CC2)cc1O` was 7.57%; that for `COCCNc1nc(N2CCC(CNC(=O)c3ccc(-c4ccc(C(=O)N(C)C)cc4C)cc3)CC2)nc2cc(OC)c(OC)cc12` was 1.17%; that for `COc1ccccc1N=C1SC(=Cc2cn(CC(=O)N3CCCc4ccccc43)c3ccccc23)C(=O)N1C1CCCCC1` was -1.37%.
`Fc1ccc2[nH]c(-c3ccc(-c4ccc(CN5CCN(CCN6CCOCC6)CC5)cc4)s3)nc2c1`: the inhibition amounted to 1.83%.
With `O=C(NCCCCN1CCC(c2ccc3ccccc3c2)CC1)c1ccc(NC(=O)c2ccc(Cl)cc2)cc1`, the inhibition stood at 4.1%.
